Bioassay records from PubChem BioAssay.
The list is not random: actives were taken first. Their share in the collection is about 7.2%.
Efflux pump inh: antifungal efflux pump inhibition, Nile Red retention | inhibition, % at 10 µM | S. cerevisiae Candida pump triplex | 330,000 tested, 0.44% active;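 active = plate passing quality check with inhibition over a set limit, or well fluorescence over plate mean plus 4 SD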;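 also: Nile Red retained in pooled yeast measured as flow cytometry median fluorescence; 0% = buffer negative control and 100% = Enniatin B positive control; higher means more Nile Red kept so more efflux inhibition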
Bfl-1 A1 inh: inhibitors of the anti-apoptotic protein A1, read as caspase activation; MEF A1-2A-BIM cells, Caspase-Glo 3/7 luminescence, 3 h; percent of clofoctol response, vehicle zero; caspase activation, % (no concentration beside the values); 330,000 tested, 0.066% active;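 active = over half of replicate activation scores above 10%, or exactly half above 10 with the replicate mean above 10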
AHR activator: human AHR activation; P35869; AHR-responsive luciferase reporter cells, luminescence; activation, % at 5 µM; 320,000 tested, 2.5% active; AID 2796; in the data active = activation above about 47%;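 also: 0% = vehicle wells and 100% = reference agonist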
Mot1-301 SUMO: blocks SUMOylation pathway, rescuing yeast Mot1-301 growth | growth rescue, % at 18.8 µM | 320,000 tested, 1% active | S. cerevisiae Mot1-301 growth rescue, ATP luminescence, 38.5C; percent above DMSO median, 100 means doubled;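 active = every valid replicate shows activation above 250% relative to neutral control wells; inactive = the rest, any valid replicate at or below 250%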;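 also: OY570 slx delta 5 strain wells were the positive control but not used for scaling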
ALR inh: blocks human ALR sulfhydryl oxidase activity; purified ALR, DTT oxidation, H2O2 HRP-luminol luminescence; inhibition, % (concentration not given with the values); AID 485317; 290,000 tested, 3.8% active;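 active = mean replicate inhibition above about 79%, with every replicate also reaching it, limit read from the data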
Target sequence (P55789 whole entry, looked up): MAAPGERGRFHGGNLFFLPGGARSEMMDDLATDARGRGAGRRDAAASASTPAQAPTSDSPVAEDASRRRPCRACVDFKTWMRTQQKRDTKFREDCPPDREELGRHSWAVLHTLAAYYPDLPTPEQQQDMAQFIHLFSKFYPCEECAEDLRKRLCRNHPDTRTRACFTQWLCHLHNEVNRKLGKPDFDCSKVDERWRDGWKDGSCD
VLA-4 inh: inhibition in a human VLA-4 binding assay; P13612; 330,000 tested, 0.2% active; VLA-4 expressing cells, ligand binding flow cytometry; inhibition, % (about 7 µM as worked out from the volumes in the protocol); AID 2557; in the data active = inhibition above about 50%
VLA-4 mod pick: human VLA-4 allosteric modulation in cherry picked compounds; AID 2813; inhibition, % at 6.7 µM; shares compounds with VLA-4 inh; U937 cells, HUTS-21 LIBS mAb binding, flow cytometry; LDV ligand present at threefold Kd; 1,300 tested, 2% active; in the data active = inhibition above about 40%;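 also: 0% = ligand without compound and 100% = no ligand background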
* marks the source's active call; other numbers are inactive results; nt = not tested or not shown; + = active, no number.

SMILES | Efflux pump inh | Bfl-1 A1 inh | AHR activator | Mot1-301 SUMO | ALR inh | VLA-4 inh | others
C[n+]1c(-c2ccccc2)c2cc(N)ccc2c2ccc(N)cc21 | 8.5* | -2 | 22 | 116 | 99* | -213
O=c1[nH]c(=S)n(-c2ccc(Br)cc2)c(O)c1C=Nc1ccc(N2CCOCC2)cc1 | 0 | 0 | 5 | -17 | 4 | 5
COc1cc2c(cc1O)C[C@H]1c3c(cc(O)c(OC)c3-2)CCN1C | 0 | 1 | 8 | 135 | 98* | 11
O=C(Cc1ccc(N(CCCl)CCCl)cc1)NC(Cc1ccc(Cl)cc1)C(=O)O (stereo not drawn) | 0 | 0 | -1 | -7 | 98* | 19
Cc1ccc(N=Cc2c(O)n(-c3ccc(C)cc3)c(=O)[nH]c2=O)cc1 | 0 | 1 | 11 | -10 | nt | -12
O=c1[nH]c(=S)[nH]c(O)c1N=Nc1ccc(OC(F)F)cc1 | 0 | -11 | 2 | -7 | 2 | -10
Cn1c(O)c(/C=N/N2CCOCC2)c(=O)[nH]c1=S | 0 | 0 | -2 | 357 | 9 | 2
Cc1ccnc(-n2c(C)nc3ccccc3c2=O)c1 | 0 | 0 | 13 | -20 | -4 | -6
Cc1cc(C)cc(N2C(=O)NC(=O)/C(=C\C=C\c3ccco3)C2=O)c1 | 0 | 1 | 1 | 93 | 96* | 35
COc1ccc(C[C@H]2NC[C@H](O)[C@H]2OC(C)=O)cc1 | 0 | 7.5* | -12 | 71 | -1 | 24
CC(C)C(=O)Nc1ccc(N2CCN(C)CC2)c(F)c1 | 0 | 1 | 4 | 423* | -1 | 1
CCOC(=O)[C@@]12C(=O)C(=O)N[C@]1(c1ccccc1)C1OCCCC12 (stereo partly drawn) | 0 | 0 | -2 | 3 | -1 | 10
FC(F)(F)Oc1ccc(NC2=NCCCS2)cc1 | 0 | 0 | 3 | 1 | nt | 0
CN1C2CCC1CC(OC(=O)c1ccc(Cl)cc1)(C(=O)O)C2 (stereo not drawn) | -1 | 1 | -2 | 10 | -14 | 0 | VLA-4 mod pick=-12
Cc1cccc(-n2c(O)c(/C=C3/C(c4ccccc4)=Nc4ccccc43)c(=O)[nH]c2=O)c1 | 0 | 1 | 76* | 64 | 18 | 0
O=c1[nH]c(=S)[nH]c(O)c1N=Nc1ccc2c(c1)OCCO2 | 0 | -10 | 16 | -13 | nt | -2
CCC(C)n1c(O)c(/C=N/Nc2ccccc2)c(=O)[nH]c1=S (stereo not drawn) | 0 | -1 | 13 | 355* | 100* | 4
CN1CCc2cc(O)cc3c2[C@H]1Cc1ccc(O)c(O)c1-3 | 0 | 0 | 6 | 13 | 99* | -8
OC(c1ccncc1)(c1ccc(F)cc1)c1ccc(F)cc1 | 0 | 0 | 4 | 32 | -14 | 27
Cc1nn(Cc2ccccc2)c(Cl)c1C(=O)OCC(=O)Nc1cccc2ccccc12 | 1 | -1 | -1 | -7 | -5 | 6
O=c1[nH]c(=O)n(C2CCCCCC2)c(O)c1C=NCc1cccnc1 | 0 | 1 | 3 | -4 | 1 | -5
CCOc1ccc(N2C(=O)/C(=C\c3cccs3)C(=O)NC2=S)cc1 | 0 | 1 | 2 | 20 | 20 | 7
O=c1[nH]c(=S)n(-c2ccccc2F)c(O)c1C=Nc1ccc(N2CCOCC2)cc1 | 0 | -1 | 2 | + | 39 | -13
O=c1[nH]c(O)c(C=Nc2ccccc2Oc2ccccc2)c(=O)[nH]1 | 0 | 1 | 2 | 1 | -3 | -107
CC(Cc1ccccc1Sc1ccccc1O)N(C)C (stereo not drawn) | 0 | 1 | 0 | -17 | 98* | 3
SMILES | Efflux pump inh | Bfl-1 A1 inh | AHR activator | Mot1-301 SUMO | ALR inh | VLA-4 inh | others
CN1C2CCC1CC(OC(=O)c1ccc(Cl)cc1)C2 (stereo not drawn) | 0 | 1 | 1 | -4 | 0 | 11 | VLA-4 mod pick=-1
COc1ccc(CNC(=O)CCC(=O)N2C[C@H]3C[C@H](C2)c2cccc(=O)n2C3)cc1OC | 0 | 1 | -1 | 6 | nt | 10
COc1ccc2c3c([nH]c2c1)C(C)NCC3 (stereo not drawn) | 0 | 2 | 10 | -2 | -2 | -30
CC(N)Cc1c[nH]c2c1ccc1ccccc12 (stereo not drawn) | 0 | 0 | 49* | -7 | -12 | -3
CC1CCCN(C(=O)CN2C3CCC2CC(O)(c2ccc(F)cc2)C3)C1 (stereo not drawn) | 0 | 0 | 0 | -8 | -4 | 18
COc1ccc(C(=O)OC2C[C@H]3CC[C@H](C2)N3C)cc1OC (stereo partly drawn) | 0 | 2 | -3 | 327* | 0 | 11 | VLA-4 mod pick=-6
N#CC(C#N)=Cc1ccc(O)c(O)c1 | 0 | 0 | 10 | 4 | 98* | -4
C/C(O)=C(\C#N)C(=O)Nc1cc(Br)ccc1Br | 0 | 0 | -2 | -1 | 97* | -4
COC(=O)C1=C(c2cc3ccccc3s2)C[C@@H]2CC[C@H]1N2C(=O)N1CCC(C)CC1 | 0 | 0 | -2 | -1 | 0 | 13
CN1C(=O)c2ccccc2NC(=O)[C@]12O[C@@H]2c1ccccc1 | 0 | -1 | 3 | 4 | 98* | -20
FC(F)(F)c1ccc2c(c1)N(CCCN1CCN(CCCl)CC1)c1ccccc1S2 | 0 | 0 | 3 | 3 | 99* | 4
COC(=O)C1=C(c2ccc(F)cc2F)C[C@@H]2CC[C@H]1N2C(=O)N1CCC(O)(c2ccc(Cl)cc2)CC1 | 0 | 1 | -2 | -5 | 0 | 21
COC(=O)CSC1=NP(=S)(SCC(=O)OC)N2CCCC2=C1C#N (stereo not drawn) | 0 | 1 | 0 | 2 | 98* | 3
CC(=O)O[C@@H]1/C=C/[C@](C)(O)C[C@@H](C)C/C=C/[C@H]2[C@@H]3O[C@]3(C)[C@@H](C)[C@H]3[C@H](Cc4ccccc4)NC(=O)[C@@]312 | 0 | 6.4* | 5 | 165 | nt | 17
CCc1c(C)nc(N)nc1N1N=C1SCCOc1ccccc1 | 0 | 0 | 1 | 13 | nt | 3
COc1ccc2c(c1OC)C(=O)OC2c1c(O)n(C2CCCCC2)c(=O)[nH]c1=O (stereo not drawn) | 0 | 1 | 4 | -7 | 96* | 5
CC(=O)O[C@@H]1/C=C/[C@](C)(O)C[C@@H](C)C/C=C/[C@H]2[C@H](O)[C@@](C)(O)[C@@H](C)[C@H]3[C@H](Cc4ccccc4)NC(=O)[C@@]312 | 0 | 0 | -1 | 4 | -5 | 30
Cc1ccc(C(=O)C2(C)N(O)C(C)C(c3cccs3)=[N+]2[O-])cc1 (stereo not drawn) | 0 | 0 | 0 | -3 | 20 | 10
CCOc1ccc(C(=O)OC2CC3CCC(C2)N3C)cc1 (stereo not drawn) | 0 | 0 | 2 | 10 | -12 | -6 | VLA-4 mod pick=3
C[C@@H]1C2C[C@@]34COC(=O)C3=CC=C[C@H]4[C@@]13C[C@H](c1ccoc1)O[C@@H]3O2 | 0 | 0 | 0 | 566 | 11 | 12
